In PubChem BioAssay (EPA / NIEHS):
The source made the active and inactive calls. The calls were made as follows: active = hit-call score of the fitted dose curve at least 0.9, where 1 is the maximum; inactive = score below 0.9.

Tests used:
Conditions in all cases: mRNA level, 48 h; actives raise or lower the signal
[1] = read-out: adenosine kinase (ADK) gene, ADK (gene 132); assay: LTEA_HepaRG_ADK: Life Technologies and Expression Analysis (LTEA) Assay for adenosine kinase (ADK) gene using HepaRG (AID 2283471)
Method in brief: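 Following 48 h exposure of HepaRG cells in 0.5% DMSO (top concentration 100 uM, duplicate wells), ADK mRNA induction or suppression was measured by qRT-PCR, normalised to ACTB/GAPDH/POLR2A, and fitted bidirectionally relative to vehicle.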

[2] = read-out: Alpha-fetoprotein (AFP) gene, AFP (gene 174); assay: LTEA_HepaRG_AFP: Life Technologies and Expression Analysis (LTEA) Assay for Alpha-fetoprotein (AFP) gene using HepaRG (AID 2283472)
Method in brief: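 After a 48 h plating period, cells are moved to serum-free induction medium and dosed in duplicate (100 uM maximum, half-log dilutions, 0.5% DMSO) for another 48 h. Total RNA goes to TaqMan qRT-PCR; AFP signal is housekeeping-normalized.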

[3] = read-out: BCL2L11 (gene 10018); assay: LTEA_HepaRG_BCL2L11: Life Technologies and Expression Analysis (LTEA) Assay for Bcl-2 (BCL2L11) gene using HepaRG (AID 2283473)
Method in brief: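 Differentiated human HepaRG cells were exposed 48 h in serum-free induction medium to eight half-log concentrations up to 100 uM in 0.5% DMSO, in duplicate. BCL2L11 mRNA was quantified by TaqMan qRT-PCR, normalized to ACTB, GAPDH and POLR2A; induction or repression fitted versus DMSO.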

[4] = read-out: Apolipoprotein A-V (APOA5) gene, APOA5 (gene 116519); assay: LTEA_HepaRG_APOA5: Life Technologies and Expression Analysis (LTEA) Assay for Apolipoprotein A-V (APOA5) gene using HepaRG (AID 2283474)
Method in brief: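 Differentiated HepaRG cells in serum-free induction medium, exposed 48 h in duplicate to eight half-log concentrations topping at 100 uM (0.5% DMSO). APOA5 mRNA by Fluidigm TaqMan qRT-PCR, normalized to ACTB, GAPDH and POLR2A; bidirectional fit versus DMSO.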

[5] = read-out: Apoptosis regulator Bcl-2 (Homo sapiens) (UniProt P10415); assay: LTEA_HepaRG_BCL2: Life Technologies and Expression Analysis (LTEA) Assay for Bcl-2 gene using HepaRG (AID 2283475)
Method in brief: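 Expression change of BCL2 mRNA in HepaRG after 48 h dosing, quantified by TaqMan qRT-PCR against three endogenous controls. Concentration-response used eight points up to 100 uM, vehicle 0.5% DMSO.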

[6] = read-out: Bcl-2 (BID) gene, BID (gene 637); assay: LTEA_HepaRG_BID: Life Technologies and Expression Analysis (LTEA) Assay for Bcl-2 (BID) gene using HepaRG (AID 2283476)
Method in brief: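 Gain or loss of BID expression is fitted relative to 0.5% DMSO vehicle. Human HepaRG liver cells received a 48 h chemical exposure over an eight-point concentration range.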

[7] = read-out: Caspase-3 (Homo sapiens) (UniProt P42574); assay: LTEA_HepaRG_CASP3: Life Technologies and Expression Analysis (LTEA) Assay for cysteine-aspartic acid protease (CASP3) using HepaRG (AID 2283477)
Method in brief: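 Differentiated HepaRG cells, plated 48 h, were treated in duplicate in serum-free induction medium for 48 h with eight half-log concentrations up to 100 uM in 0.5% DMSO. CASP3 mRNA measured by qRT-PCR, normalized to ACTB, GAPDH, POLR2A.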

[8] = read-out: Cytochrome P450 (CYP24A1), CYP24A1 (gene 1591); assay: LTEA_HepaRG_CYP24A1: Life Technologies and Expression Analysis (LTEA) Assay for Cytochrome P450 (CYP24A1) using HepaRG (AID 2283478)
Method in brief: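 HepaRG cells plated 48 h, then exposed in duplicate in serum-free induction medium for 48 h to 8-point half-log series from 100 uM in 0.5% DMSO. CYP24A1 mRNA by Fluidigm qRT-PCR, normalized to ACTB, GAPDH, POLR2A; bidirectional fit versus DMSO.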

[9] = read-out: Cytochrome P450 (CYP1A2), CYP1A2 (gene 1544); assay: LTEA_HepaRG_CYP1A2: Life Technologies and Expression Analysis (LTEA) Assay for Cytochrome P450 (CYP1A2) using HepaRG (AID 2283479)
Method in brief: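 Differentiated human HepaRG cells in serum-free induction medium exposed 48 hours in duplicate to 8 half-log concentrations from 100 uM, 0.5% DMSO. CYP1A2 mRNA quantified by qRT-PCR, normalized to ACTB, GAPDH and POLR2A; bidirectional fitting versus DMSO.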

[10] = read-out: cysteine-aspartic acid protease (CASP8), CASP8 (gene 841); assay: LTEA_HepaRG_CASP8: Life Technologies and Expression Analysis (LTEA) Assay for cysteine-aspartic acid protease (CASP8) using HepaRG (AID 2283480)
Method in brief: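 Differentiated human HepaRG cells, plated 48 h then switched to serum-free induction medium, were exposed in duplicate for 48 h to 8 half-log concentrations up to 100 uM in 0.5% DMSO. CASP8 mRNA was quantified by qRT-PCR, normalized to ACTB/GAPDH/POLR2A.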

[11] = read-out: Cytochrome P450 (CYP2B6), CYP2B6 (gene 1555); assay: LTEA_HepaRG_CYP2B6: Life Technologies and Expression Analysis (LTEA) Assay for Cytochrome P450 (CYP2B6) using HepaRG (AID 2283481)
Method in brief: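 Differentiated human HepaRG cells in serum-free induction medium, dosed in duplicate for 48 h over 8 half-log concentrations topping at 100 uM (0.5% DMSO). CYP2B6 mRNA measured by TaqMan qRT-PCR, normalized to ACTB, GAPDH, POLR2A; bidirectional fit versus DMSO.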

[12] = read-out: Cytochrome P450 2C19 (Homo sapiens) (UniProt P33261); assay: LTEA_HepaRG_CYP2C19: Life Technologies and Expression Analysis (LTEA) Assay for CYP2C19 using HepaRG (AID 2283482)
Method in brief: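 Differentiated HepaRG cells in serum-free induction medium exposed 48 h in duplicate, 8 concentrations from 100 uM by half-log steps in 0.5% DMSO. CYP2C19 mRNA measured by TaqMan qRT-PCR, normalized to ACTB, GAPDH, POLR2A. Bidirectional fit versus DMSO.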

[13] = read-out: CYP2C8 (gene 1558); assay: LTEA_HepaRG_CYP2C8: Life Technologies and Expression Analysis (LTEA) Assay for CYP2C8 using HepaRG (AID 2283483)
Method in brief: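 Differentiated human HepaRG cells were exposed for 48 h in serum-free induction medium to eight half-log concentrations up to 100 uM in 0.5% DMSO, in duplicate. CYP2C8 mRNA was measured by TaqMan qRT-PCR, normalized to ACTB, GAPDH and POLR2A, and fitted bidirectionally against DMSO.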

[14] = read-out: CYP2C9 (gene 1559); assay: LTEA_HepaRG_CYP2C9: Life Technologies and Expression Analysis (LTEA) Assay for CYP2C9 using HepaRG (AID 2283484)
Method in brief: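 Differentiated human HepaRG cells were exposed 48 h in serum-free induction medium to eight half-log concentrations up to 100 uM in 0.5% DMSO. CYP2C9 mRNA was measured by qRT-PCR, normalized to ACTB, GAPDH and POLR2A, and fitted bidirectionally against DMSO.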

[15] = read-out: CYP2E1 (gene 1571); assay: LTEA_HepaRG_CYP2E1: Life Technologies and Expression Analysis (LTEA) Assay for CYP2E1 using HepaRG (AID 2283485)
Method in brief: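 Differentiated HepaRG cells were treated in duplicate for 48 h with chemicals in 0.5% DMSO, from 100 uM downward in half-log dilutions. RNA was then analysed by qRT-PCR for CYP2E1 induction or loss.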

[16] = read-out: CYP4A11 (gene 1579); assay: LTEA_HepaRG_CYP4A11: Life Technologies and Expression Analysis (LTEA) Assay for CYP4A11 using HepaRG (AID 2283486)
Method in brief: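 Differentiated HepaRG cells, 48 h after plating, exposed in duplicate for 48 h to 8 half-log concentrations up to 100 uM in 0.5% DMSO in serum-free induction medium. CYP4A11 mRNA measured by TaqMan qRT-PCR, normalized to ACTB, GAPDH and POLR2A.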

[17] = read-out: Cytochrome P450 3A4 (Homo sapiens) (UniProt P08684); assay: LTEA_HepaRG_CYP3A4: Life Technologies and Expression Analysis (LTEA) Assay for CYP3A4 using HepaRG (AID 2283487)
Method in brief: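 In a human hepatic line (HepaRG), duplicate wells were treated 48 h with up to 100 uM chemical in half-log dilutions. Endpoint: CYP3A4 mRNA induction or loss relative to 0.5% DMSO vehicle, by qRT-PCR.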

[18] = read-out: DNA damage-inducible transcript 3 (DDIT3), DDIT3 (gene 1649); assay: LTEA_HepaRG_DDIT3: Life Technologies and Expression Analysis (LTEA) Assay for DNA damage-inducible transcript 3 (DDIT3) using HepaRG (AID 2283488)
Method in brief: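 Changes in DDIT3 transcript, in either direction relative to 0.5% DMSO vehicle, were quantified by TaqMan qRT-PCR after 48 h chemical exposure of HepaRG cells at 8 concentrations, maximum 100 uM.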

[19] = read-out: Pro-epidermal growth factor (Homo sapiens) (UniProt P01133); assay: LTEA_HepaRG_EGF: Life Technologies and Expression Analysis (LTEA) Assay for Epidermal growth factor (EGF) using HepaRG (AID 2283489)
Method in brief: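 HepaRG cells (~100,000/well, 48 h pre-culture) exposed in duplicate for 48 h in serum-free induction medium to 8 half-log concentrations up to 100 uM in 0.5% DMSO. EGF mRNA by qRT-PCR, normalized to ACTB/GAPDH/POLR2A; bidirectional fit versus DMSO.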

[20] = read-out: Early growth response protein 1 (EGR1) transcription factor, EGR1 (gene 1958); assay: LTEA_HepaRG_EGR1: Life Technologies and Expression Analysis (LTEA) Assay for Early growth response protein 1 (EGR1) transcription factor using HepaRG (AID 2283490)
Method in brief: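 Differentiated human HepaRG cells in serum-free induction medium were exposed in duplicate for 48 h to eight concentrations (top 100 uM, half-log steps) in 0.5% DMSO. EGR1 mRNA was quantified by qRT-PCR, normalized to ACTB, GAPDH and POLR2A, and fitted bidirectionally versus DMSO.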

Measured: AC50

Cytochrome P450 3A4 (Homo sapiens), sequence (P08684 whole entry, looked up): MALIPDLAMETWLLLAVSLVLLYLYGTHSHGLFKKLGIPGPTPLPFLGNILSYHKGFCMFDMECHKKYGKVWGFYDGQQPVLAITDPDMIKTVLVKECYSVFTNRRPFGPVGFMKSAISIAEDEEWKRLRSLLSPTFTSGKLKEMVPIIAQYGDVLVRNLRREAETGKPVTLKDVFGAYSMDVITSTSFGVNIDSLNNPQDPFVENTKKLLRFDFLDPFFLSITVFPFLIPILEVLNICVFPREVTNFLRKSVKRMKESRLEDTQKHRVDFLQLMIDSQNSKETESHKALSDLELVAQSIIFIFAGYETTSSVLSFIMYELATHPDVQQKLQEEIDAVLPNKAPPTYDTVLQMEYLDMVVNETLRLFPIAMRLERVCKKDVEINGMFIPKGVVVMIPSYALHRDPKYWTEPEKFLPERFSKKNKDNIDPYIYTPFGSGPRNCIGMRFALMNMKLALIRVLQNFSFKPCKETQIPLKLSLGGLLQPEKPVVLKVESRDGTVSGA
Cytochrome P450 2C19 (Homo sapiens), sequence (P33261 whole entry, looked up): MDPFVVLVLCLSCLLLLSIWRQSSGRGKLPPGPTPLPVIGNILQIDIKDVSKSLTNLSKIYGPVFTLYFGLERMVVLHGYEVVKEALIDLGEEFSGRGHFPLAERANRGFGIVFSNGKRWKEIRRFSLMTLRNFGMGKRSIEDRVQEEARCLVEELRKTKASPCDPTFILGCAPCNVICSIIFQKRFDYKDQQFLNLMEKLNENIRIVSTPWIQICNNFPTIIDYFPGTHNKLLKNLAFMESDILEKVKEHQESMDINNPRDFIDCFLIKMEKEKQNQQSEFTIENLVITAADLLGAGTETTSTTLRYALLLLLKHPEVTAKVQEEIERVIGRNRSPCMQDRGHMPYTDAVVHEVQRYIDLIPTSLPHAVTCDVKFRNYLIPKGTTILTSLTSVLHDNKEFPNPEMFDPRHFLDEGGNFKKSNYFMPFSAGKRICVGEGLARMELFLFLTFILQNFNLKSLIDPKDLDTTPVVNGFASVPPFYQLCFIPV
Apoptosis regulator Bcl-2 (Homo sapiens), sequence (P10415 whole entry, looked up): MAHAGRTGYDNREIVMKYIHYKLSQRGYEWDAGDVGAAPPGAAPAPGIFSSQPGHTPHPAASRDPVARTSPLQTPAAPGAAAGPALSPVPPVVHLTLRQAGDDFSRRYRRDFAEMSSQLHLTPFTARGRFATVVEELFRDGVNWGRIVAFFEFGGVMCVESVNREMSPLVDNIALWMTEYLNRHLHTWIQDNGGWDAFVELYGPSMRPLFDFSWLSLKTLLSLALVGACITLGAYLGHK
Caspase-3 (Homo sapiens), sequence (P42574 whole entry, looked up): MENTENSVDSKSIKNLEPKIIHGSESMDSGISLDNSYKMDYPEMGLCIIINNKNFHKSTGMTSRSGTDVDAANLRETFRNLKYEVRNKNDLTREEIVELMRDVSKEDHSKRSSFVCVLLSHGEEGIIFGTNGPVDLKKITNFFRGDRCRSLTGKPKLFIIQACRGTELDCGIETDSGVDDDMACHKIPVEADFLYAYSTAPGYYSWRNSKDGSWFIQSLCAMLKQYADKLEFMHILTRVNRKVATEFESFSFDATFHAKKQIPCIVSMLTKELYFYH

CS(=O)(=O)c1cc(C(F)(F)F)ccc1C(=O)c1cnoc1C1CC1
active: [15] 9.92 µM | [17] 35 µM
inactive: all other assays above

C=CCOC(=O)C(C)(C)OC(=O)c1cc(-n2c(=O)cc(C(F)(F)F)n(C)c2=O)ccc1Cl
active: [11] 6.65 µM | [17] 16.6 µM
inactive: all other assays above

CC(C)C1(C)N=C(c2ncccc2C(=O)O)NC1=O (stereo not given)
inactive: all assays above

CCCCC(C#N)(Cn1cncn1)c1ccc(Cl)cc1 (stereo not given)
active: [2] 67 µM | [9] 19.3 µM | [11] 3.06 µM | [12] 5.75 µM | [13] 12.1 µM | [15] 50 µM | [16] 41.5 µM | [17] 4.85 µM | [18] 67.8 µM
inactive: all other assays above

CC(C)Nc1nc(Cl)nc(NC(C)C)n1
active: [2] 24.8 µM | [11] 2.93 µM | [12] 4.74 µM | [15] 37.8 µM | [17] 7.35 µM
inactive: all other assays above
